Records with an inconclusive call do not appear. Calls of active or inactive are those of the source. Calls follow the shape of the dose curve; as a rule, active = well fitted cell-killing curve with a large enough effect; inconclusive = small, poorly fitted or top-dose-only effect; inactive = flat fitted curve, though single readings scatter.
Potency is read from the fitted curve at half-maximal effect.

A short description of this test: qHTS of pediatric cancer cell lines to identify multiple opportunities for drug repurposing: Confirmatory screen for A673 cells (AID 1347110).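 Also: cells exposed to compound for 48 h before the viability read; nearly all actives have a fitted effect of over 65% in size.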 The following applies: A673 Ewing sarcoma cell viability; series mostly up to 45.9 µM. The essentials:
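A673 cells seeded at 500-1,000 cells/well, rested 5 h, then dosed; primary MIPE 11-point (0.78 nM to 46 µM), NPC (0.59 nM to 46 µM); confirmatory 11-point. CellTiter-Glo luminescence after 48 h.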
Take `Cn1cc(-c2cnn3c(N)c(Br)c([C@H]4CCCNC4)nc23)cn1`: the Potency is 14.7 µM (active).

As for `CN(CC(=O)N(Cc1ccc(C2CCCCC2)cc1)c1ccc(C(=O)O)c(O)c1)S(=O)(=O)c1c(F)c(F)c(F)c(F)c1F`, the Potency was 13.1 µM (active).

For the molecule `C=CC(=O)N1CCc2ccc(-n3c(=O)ccc4cnc5ccc(-c6cnn(C)c6)cc5c43)cc21`, the Potency was 14.7 µM (active).

With `CCc1cc(C(C)=NOCc2ccc(C3CCCCC3)c(C(F)(F)F)c2)ccc1CN1CC(C(=O)O)C1`, the Potency is 13.1 µM (active).

Consider `CCN(CC)Cc1ccc2cc(COC(=O)Nc3ccc(C(=O)NO)cc3)ccc2c1`, for which the Potency entry is “inactive”.

Consider `O=C(O)c1ccc(Nc2ncc3c(n2)-c2ccc(Cl)cc2C(c2c(F)cccc2F)=NC3)cc1`, for which the Potency was 10.4 µM (active).

For the molecule `Nc1ncn([C@@H]2O[C@H](CO)[C@@H](O)[C@@H]2O)c(=O)n1`, the Potency was 5.85 µM (active).

Values taken from PubChem BioAssay (NCATS).
